The record followed here is PubChem BioAssay AID1117267 (The Scripps Research Institute Molecular Screening Center, 2014).

Molecules are shown by their SMILES. About 1,200 (1.3%) of roughly 92,000 compounds were called active. The sample as a whole holds a higher share of actives than the screen did. Unmarked numbers belong to inactive results.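 How the source made its calls: active means activation above the mean of all tested compounds plus 3 SD (cut at about 9.5% in these data); inactive means the rest.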

This experiment can be described thus: compounds raising TTR promoter-driven luciferase – cell-based, luminescence, SH-SY5Y, TTR promoter Gaussia luciferase, primary screen (AID 1117267).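 Further: cells exposed to compounds for one day before reading; 0% = median of all test compound wells on the plate.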 Particulars: at 16.7 µM, stronger effect = higher value, 100% = recombinant luciferase protein wells.
Turning to `CCOC(=O)c1c(C)oc2cc(Sc3ccccc3)c(O)c(O)c12`, the activation was -2.74%.

Regarding `O=C(Nc1nncs1)c1cccc(S(=O)(=O)N2CCCCC2)c1`, the activation was 0.77%.

Consider `OC(c1ccccc1)(c1ccccc1)C1CCN(CCCOc2ccccc2)CC1`, for which the activation is -2.2%.

Turning to `COc1ccc(C(=O)N2CCCC(C(=O)c3ccccc3OC)C2)cc1OC` (configuration not stated), the activation is -0.18%.

On to `CCOC(=O)c1c(NC(=S)Nc2ccccc2C)sc2c1CCC2`, for which the activation was 1.24%.

On to `COc1ccccc1N1CCN(c2nc(C)cc(=O)[nH]2)CC1`, for which the activation is -0.14%.

For the compound `Cc1cccc(N2C(=O)CC(SC(N)=Nc3ccccc3)C2=O)c1` (configuration not stated), the activation is 11.1% (active).

`Cc1cccc(C(=O)OC(C)CN2CCCC2)c1` (configuration not stated): the activation is 2.07%.

For `N=c1ccn(CC(=O)NC(N)=O)c2ccccc12`, the activation is 10.4% (active).

As to `CCOCC(=O)Nc1sc2c(c1C(=O)OCC)CCCC2`, the activation is 2.19%.

On to `N#Cc1ccc(/C=C2\CCn3c2nc2cc(C(=O)O)ccc2c3=O)cc1`, for which the activation is -0.49%.

Turning to `Cc1c(C#N)c(NC(=O)c2ccccc2)n(Cc2ccccc2)c1C`, the activation is 10.7% (active).

`COc1cc(NS(=O)(=O)c2ccc(NC(=O)c3ccc([N+](=O)[O-])cc3)cc2)ncn1`: the activation was -0.02%.

For `COc1ccc(-n2ncc3c2CC(C)(C)CC3NC(=O)CCc2c(C)noc2C)cc1` (configuration not stated), the activation is -1.69%.

For `Clc1ccc(Nc2ncnc3c2nnn3Cc2ccccc2)cc1`, the activation is -0.95%.

Turning to `CC(=O)OCc1cc(=O)n(C)c(=O)n1C`, the activation was 1.42%.

As for `CC(C)Cn1c(N)c(C(=O)COC(=O)C2CCCN2C(=O)c2cccs2)c(=O)n(C)c1=O` (configuration not stated), the activation is -0.78%.

As for `NC(=O)C1(Nc2ccccc2Cl)CCCC1`, the activation is -2.76%.

Turning to `CC(=O)c1c(C)[nH]c(C(=O)COc2ccc3c(C)cc(=O)oc3c2)c1C`, the activation was 11.5% (active).

As for `COc1ccc(NC(=O)CCC(=O)N2CCN(S(=O)(=O)c3ccc(C)cc3)CC2)c(OC)c1`, the activation was 2.84%.

Turning to `COc1cc(N2C(=O)CC3(CCCC3)CC2=O)cc(OC)c1OC`, the activation was 11.7% (active).

For `CSCCC(NC(N)=O)C(=O)N(C)CC(=O)Nc1ccc(C)cc1` (configuration not stated), the activation was 22.6% (active).

As for `CC(C)N(C(=O)[C@H]1C[C@H](CC(=O)NCCC2=CCCCC2)C(=O)N2CCc3c([nH]c4cc(CCC(=O)N(C)C)ccc34)[C@]12C)C(C)C`, the activation is -0.83%.

On to `Cc1cc(C)c(C#N)c(N2CCC(C(N)=O)CC2)n1`, for which the activation was 14.3% (active).

In the case of `Cc1nc(N2CCOCC2)sc1C(=O)NN`, the activation is -0.39%.

For `COc1cc2c(cc1CNC[C@H]1O[C@@H](n3cnc(C(N)=O)n3)[C@H](O)[C@@H]1O)OCO2`, the activation was 1.81%.

`CC1CN(C(=S)Nc2ccc(Br)cc2Cl)CC(C)O1` (configuration not stated): the activation is -0.06%.

With `c1ccc(-c2c[nH]c(-c3ccccc3)c2)cc1`, the activation was -1.9%.

On to `Brc1ccc(-c2csc(N/N=C/c3cccnc3)n2)cc1`, for which the activation is -4.96%.

On to `OC(c1ccc(F)cc1)c1ncc(-c2cccc(C(F)(F)F)c2)[nH]1` (configuration not stated), for which the activation was 1.67%.

In the case of `O=C(NC(=O)c1ccccc1N1CCCCC1)Nc1ccc(Br)cc1`, the activation is 22.9% (active).

`C/C(CC(=O)Nc1ccc(Cl)cc1)=N\NC(=O)C(=O)NCCO`: the activation is -1.14%.

Regarding `O=C1CC(c2ccc3c(c2)OCO3)N=C2N(CC3CC3)C/C(=C/c3ccccc3)N12` (configuration not stated), the activation was -0.26%.

For the compound `CCSc1nc(O)c(C(c2cccc(OC)c2)c2c(O)nc(SCC)[nH]c2=O)c(=O)[nH]1`, the activation is 1.15%.

On to `COc1cccc(C2CC(c3cccs3)=NN2C(=O)CSC2=NCCS2)c1OC` (configuration not stated), for which the activation is -2.03%.

In the case of `Cc1ccc(C(=O)Nc2c(C#N)c(C)c(C)n2Cc2ccccc2)cc1`, the activation is 0.67%.

On to `COc1ccc(CNc2nccs2)cc1`, for which the activation was -0.05%.

On to `CC(C)(C)C1CCC(OC(=O)CCC(=O)Nc2ccccc2)CC1` (configuration not stated), for which the activation is 20.6% (active).

As for `O=S1(=O)CCOC[C@H](CC2CCCCC2)N1Cc1ccc(F)cc1`, the activation is 0.81%.

As to `Cc1cc(C(=O)CSc2nc(N)cc(=O)[nH]2)c(C)n1Cc1ccco1`, the activation was 0.58%.

For the compound `COc1ccc(N(C)C(=O)C2CCN(S(=O)(=O)c3cccc4nsnc34)CC2)cc1`, the activation is -0.63%.

As for `COc1ccc(C(CNC(=O)c2ccc(S(=O)(=O)Nc3ccccc3C)cc2)N2CCOCC2)cc1` (configuration not stated), the activation is 0.05%.

As for `COC(=O)c1cnn2c(C(F)(F)F)cc(-c3ccco3)nc12`, the activation is 10.2% (active).

Turning to `O=C(c1cc(S(=O)(=O)N2CCOCC2)ccc1Cl)N1CCOCC1`, the activation was 2.72%.

Turning to `C/C(=C\C(=O)c1ccccc1)Nc1cccc(O)c1`, the activation was -1.23%.

Take `O=C1CC(N2CCN(c3ccc(F)cc3)CC2)C(=O)N1c1ccccc1` (configuration not stated): the activation was 0.86%.

Regarding `COc1ccccc1N1CCN(Cc2nnnn2CCc2ccccc2)CC1`, the activation is -0.88%.

Turning to `COc1cc(NC(=S)N2CCCC(C)C2)cc(OC)c1OC` (configuration not stated), the activation is 4.11%.

On to `CC1Cc2ccccc2N1S(=O)(=O)c1cccc(C(=O)OCC(=O)N2CCOCC2)c1` (configuration not stated), for which the activation was 2.01%.

For the compound `COC[C@@H]1CCCN1c1ccc2c(c1)O[C@H](C)CCN(C1CC1)S2(=O)=O`, the activation was 1.42%.

`Cc1ccc(NC(=O)CC(=O)Nc2ccc(C)cc2)cc1`: the activation is 5.18%.

With `C=CCN1C(=O)C2(OCCCO2)c2cccc(Cl)c21`, the activation was 0.94%.

On to `NC(=O)c1oc2ccccc2c1NC(=O)CS(=O)(=O)c1ccccc1`, for which the activation was -0.61%.

Consider `CCCNC(=O)C(=O)Nc1cc2c3c(c1)CCC(=O)N3CCC2`, for which the activation was 0.51%.

As to `CC(C(=O)N(C)CC(=O)Nc1ccccc1C(F)(F)F)N1C(=O)c2ccccc2C1=O` (configuration not stated), the activation was 2.02%.

For `O=C(O)CSc1nccc2ccccc12`, the activation was -2.92%.

With `O=C(CSc1n[nH]c(-c2cccnc2)n1)Nc1ccc(Cl)cc1`, the activation is -0.75%.

Take `COc1ccc(NC(=O)CCNC(=O)Cn2cnc3sc4c(c3c2=O)CCCC4)cc1OC`: the activation is -1.59%.

`COc1ccc(C(C)NC(=O)C23CC4CC(CC(C4)C2)C3)cc1` (configuration not stated): the activation is 0.59%.

For `Brc1ccc(/C=N/N2CCN(C3c4ccccc4-c4ccccc43)CC2)s1`, the activation is 19.4% (active).

As for `CC1CCN(CCC(=O)Nc2ccccc2)CC1`, the activation is 0.42%.

Take `CCOC(=O)[C@H]1[C@H]2COc3ccc(OC)cc3[C@@H]2N2C(=O)c3ccc(F)cc3NC(=O)[C@@]12C`: the activation is 1.68%.

As to `CCC(C)NCCOCCOc1ccc(Br)cc1C` (configuration not stated), the activation was 4.02%.

For `O=C(NC1CCCC1)C1c2ccccc2OCC(=O)N1CC(F)(F)F` (configuration not stated), the activation was -1.49%.

As for `O=c1ccnc(Nc2ccc(Cl)cc2)[nH]1`, the activation is 1.51%.

Take `CCOc1ccc(CN2CCN(Cc3ccon3)CC2CCO)cc1` (configuration not stated): the activation is 7.67%.

Turning to `CCOC(=O)c1c(-c2ccccc2)oc2ccc(OCC(N)=O)cc12`, the activation was 10% (active).

With `COc1ccc(S(=O)(=O)N(CC(=O)N/N=C/c2ccccc2C(=O)O)c2ccccc2OC)cc1`, the activation was -0.82%.

On to `CCN(C(=O)CN1C(=O)/C(=C/c2ccc(F)cc2)SC1=S)C1CCS(=O)(=O)C1` (configuration not stated), for which the activation is 1.08%.

Take `CCCCOCCCNC(=O)C[C@H]1C[C@@]2(C(=O)OC)C(=C[C@H](C(C)(C)C)O[C@@H]2C)N(CCc2ccc(OC)c(OC)c2)C1=O`: the activation was 14.6% (active).

Take `O=C(Cc1ccccc1)Nc1cccc(NC(=O)c2ccccc2)c1`: the activation was -1.17%.

Regarding `CCOc1ccc(CCN2C(=O)C(=O)N([C@@H](Cc3ccc(O)cc3)CN3CCC[C@H]3CN3C(=O)C(=O)NC[C@@H]3CC(C)C)C[C@@H]2Cc2ccccc2)cc1`, the activation is 2.35%.

For `O=C(CN1CCCCC1)Nc1ccccc1C(=O)NC1CC1`, the activation is 2.49%.

Consider `CCc1ccccc1OCC(=O)Nc1ccc(C)c(S(=O)(=O)N2CCCCCC2)c1`, for which the activation was -2%.

Take `O=C(NNC1=NCCC1)c1cccc(S(=O)(=O)N2CCCCC2)c1`: the activation was 12% (active).

Regarding `O=C(NCc1ccc(Cl)cc1)C1CCN(S(=O)(=O)c2cccs2)CC1`, the activation was -1.39%.

Consider `CCc1cc2c(NC(Cc3ccccc3)C(=O)O)ncnc2s1` (configuration not stated), for which the activation is 0.89%.
